Nine molecules from PubChem BioAssay (Tox21) can be followed below.

Inconclusive results are not listed. Activity calls are given as the source filed them. Unless noted, calls come from the whole dose curve; as a rule, active = well fitted curve in the direction sought with a large enough effect in the repeat runs; inconclusive = weak or mixed curves; inactive = no such curve, though single readings can be large; an effect the other way counts as inactive or inconclusive.

Experiment [1] is described as follows: qHTS assay to identify small molecule agonists of the vitamin D receptor (VDR) signaling pathway - cell viability counter screen (AID 743224). Note: series mostly up to about 63 µM; nearly all actives have a fitted effect of over 50% in size. The method in brief:
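Compounds were pin-transferred onto VDR-bla cells plated 4 h earlier; following 16 h incubation at 37C, cell viability was quantified by CellTiter-Glo luminescence after 30 min at room temperature.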

Experiment [2] is described as follows: qHTS assay to identify small molecule antagonists of the vitamin D receptor (VDR) signaling pathway - cell viability counter screen (AID 743225). Note: nearly all actives have a fitted effect of over 50% in size. Put shortly: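 Luminescent cell viability (CellTiter-Glo) in VDR-bla HEK 293T cells after 16 h compound exposure at 37C in the presence of 3 nM final 1-alpha,25-dihydroxy vitamin D3.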
(In general: qHTS replaces the single test concentration by a dilution series.)

The nature of experiment [3]: qHTS assay to identify small molecule agonists of the NFkB signaling pathway (AID 1159509; active = well fitted curve in the direction sought with a large enough effect in the signal ratio in the repeat runs, not every such curve was filed as active; the % refers to the signal ratio; note: series mostly up to about 61 µM). The method in brief: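 Readout: FRET fluorescence, 405 nm excitation, 460/530 nm emission; beta-lactamase expression disrupts FRET. Cells: ME-180 stably carrying NF-kB-driven bla reporter. Compound exposure 5 hr, 37 C, 5% CO2.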
Experiment [4] can be described thus: qHTS assay to identify small molecule agonists of the NFkB signaling pathway - cell viability counter screen (AID 1159515; calls by dose curve; note: series mostly up to about 61 µM; nearly all actives have a fitted effect of over 55% in size). The method in brief:
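Parallel cytotoxicity counter screen in ME-180 cells carrying an NFkB-response-element beta-lactamase reporter, 2,000 cells/well. Compound exposure lasted 5 hr at 37 C, 5% CO2. Cell viability was quantified by CellTiter-Glo luminescence.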

The nature of experiment [5]: qHTS assay to identify small molecule agonists of the endoplasmic reticulum stress response signaling pathway (AID 1159516; active = well fitted activation curve with a large enough effect in the signal ratio in the repeat runs, not every such curve was filed as active; the % refers to the signal ratio). The method in brief:
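Using a HeLa line with an ESRE-driven beta-lactamase gene, agonist activity was measured by FRET substrate fluorescence (460 and 530 nm emission) after cells were treated with compounds for 5 hr at 37 C and 5% CO2.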

The nature of experiment [6]: qHTS assay to identify small molecule agonists of the endoplasmic reticulum stress response signaling pathway - cell viability counter screen (AID 1159517; calls by dose curve;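 note: HeLa cells carrying an ER stress response element beta-lactamase reporter; series mostly up to about 61 µM; nearly all actives have a fitted effect of over 50% in size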). The method in brief: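 Cytotoxicity of test compounds toward ESRE-bla HeLa cells was assessed after 5 hr exposure. The luminescent CellTiter-Glo signal was measured 30 min after reagent addition.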
A short description of experiment [7]: qHTS assay to identify small molecule antagonists of the retinoid-related orphan receptor gamma (ROR-gamma) signaling pathway - cell viability counter screen (AID 1159520). Note: nearly all actives have a fitted effect of over 50% in size. The method in brief: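 Tet-on ROR gamma CHO cells (1,000/well) were plated 4 hr, given compounds in DMSO for 2 hr at 37 C, then induced with 1 uM final doxycycline for 16 hr. Viability was read as ATP by CellTiter-Glo luminescence after 30 min.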

The target in experiment [8] is Nuclear receptor ROR-gamma (Homo sapiens) (UniProt P51449). The experiment can be described thus: qHTS assay to identify small molecule antagonists of the retinoid-related orphan receptor gamma (ROR-gamma) signaling pathway (AID 1159521). Put shortly: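 CHO cells expressing RORγ under a TET-on promoter, luciferase under RORE control. Dox 1 uM final, 16 h; compounds added 2 h prior. Luminescence decrease measured.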

Experiment [9] can be described thus: qHTS assay to identify small molecule agonists of the AP-1 signaling pathway - cell viability counter screen (AID 1159525; calls by dose curve; note: nearly all actives have a fitted effect of over 55% in size). Put shortly:
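Each titration point was normalised to DMSO and tetra n-octyl ammonium bromide controls. The read was Cell Titer Glo luminescence after 30 min at RT, following 5 h compound exposure of ME-180 AP-1-bla cells at 37 °C.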

Experiment [10] is described as follows: qHTS assay to identify small molecule agonists of the AP-1 signaling pathway (AID 1159526; calls by dose curve).
Experiment [11] deals with Retinoic acid receptor RXR-alpha (Homo sapiens) (UniProt P19793). The experiment can be described thus: qHTS assay to identify small molecule agonists of the RXR signaling pathway (AID 1159527; calls by dose curve; note: nearly all actives have a fitted effect of over 35% in size). The method in brief:
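Beta-lactamase reporter assay, agonist format. Engineered HEK 293T line, charcoal-stripped FBS at 2%, overnight (16 hr) exposure, fluorescence at 460 and 530 nm after 405 nm excitation.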

The nature of experiment [12]: qHTS assay to identify small molecule agonists of the RXR signaling pathway - cell viability counter screen (AID 1159529). The method in brief:
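Same-well viability check after the LiveBLAzer FRET read: CellTiter-Glo added, luminescence measured after 30 min at room temperature. Reporter HEK 293T cells had been treated with compounds for 16 hr following a 5 hr preincubation.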

A short description of experiment [13]: qHTS assay to identify small molecule antagonists of the retinoid acid receptor (RAR) signaling pathway - cell viability counter screen (AID 1159551). Note: nearly all actives have a fitted effect of over 35% in size. Put shortly: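 ATP-based viability, C3RL4 cells, 6 h at 37 C with 1 uM final retinol co-added after compound; luminescence read 30 min post CellTiter-Glo, RT.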
Experiment [14] in a line: qHTS assay to identify small molecule antagonists of the retinoic acid receptor (RAR) signaling pathway (AID 1159552; note: nearly all actives have a fitted effect of over 50% in size). Put shortly:
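Readout: luciferase luminescence, 30 min post-reagent at RT. Setup: C3RL4 RARE reporter cells, compounds plus retinol 1 uM final, 6 hr incubation at 37 C and 5% CO2.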

Experiment [15] can be described thus: qHTS assay to identify small molecule antagonists of the estrogen related receptor (ERR) signaling pathway from Tox21 library - cell viability counter screen (AID 1224834). Note: nearly all actives have a fitted effect of over 30% in size. The method in brief: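 Compounds in DMSO were pinned onto ERR cells that had been incubated for 6 h, and the plates were held at 37 C for 17.5 h. CellTiter-Fluor reagent was then added and fluorescence was measured after 30 min.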

A short description of experiment [16]: qHTS assay to identify small molecule antagonists of the estrogen related receptor (ERR) signaling pathway - cell viability counter screen (AID 1224818). Note: series mostly up to about 46 µM. The method in brief: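 Quantitative high-throughput viability counter screen in ERR cells. Compounds (DMSO) incubated 17.5 h at 37 C; read-out was CellTiter-Fluor fluorescence.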
Experiment [17] in a line: qHTS assay to identify small molecule agonists of the retinoic acid receptor (RAR) signaling pathway (AID 1159553). Note: potency is the fitted concentration of half-maximal effect. The method in brief: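 Quantitative high-throughput format: the Tox21 10K library was tested on C3RL4 RARE-luciferase cells for 6 hr at 37 C and 5% CO2, with luminescence measured after a 30 min room-temperature reagent step.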

Chain of Retinoic acid receptor RXR-alpha (Homo sapiens) (P19793 whole entry, looked up): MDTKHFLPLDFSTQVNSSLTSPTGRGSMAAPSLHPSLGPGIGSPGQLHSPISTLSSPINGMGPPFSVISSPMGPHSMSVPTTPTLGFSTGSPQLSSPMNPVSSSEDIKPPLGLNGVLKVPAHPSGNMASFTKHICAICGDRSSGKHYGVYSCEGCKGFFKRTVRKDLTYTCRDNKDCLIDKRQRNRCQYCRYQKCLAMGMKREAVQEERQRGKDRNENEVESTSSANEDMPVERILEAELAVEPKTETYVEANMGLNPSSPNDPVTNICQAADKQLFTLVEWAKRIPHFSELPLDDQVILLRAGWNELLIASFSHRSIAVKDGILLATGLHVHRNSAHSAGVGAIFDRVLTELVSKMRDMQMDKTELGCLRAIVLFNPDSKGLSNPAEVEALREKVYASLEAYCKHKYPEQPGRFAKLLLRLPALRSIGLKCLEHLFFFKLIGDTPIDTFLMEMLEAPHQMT

As for `COc1ccc2nc(SCc3ncc(C)c(OC)c3C)[nH]c2c1`, the Potency entry in experiment [1], in experiment [6], in experiment [11] and in [15] was “inactive” throughout. Also, the result in [2], in [3], in [4], in experiment [5], in [7] and in [8] was inactive. In addition, the result in [9], in [10], in [12], in experiment [13] and in [14] was inactive.

For the molecule `CC(C)NCC(O)COc1ccc(COCCOC(C)C)cc1` (stereo unspecified), the Potency entry in experiment [1], in experiment [6], in experiment [11] and in experiment [15] was “inactive” throughout. Further, the molecule was called inactive in [2], in experiment [3], in experiment [4], in experiment [5], in [7] and in [8]. Further, the outcome in experiment [9], in experiment [10], in experiment [12], in [13] and in experiment [16] was inactive.

For the molecule `Oc1ccccc1-c1nnco1`, the Potency entry in experiment [1], in [6], in experiment [11] and in experiment [15] was “inactive” throughout. Besides, the molecule was classed as inactive in experiment [2], in experiment [3], in experiment [4], in experiment [5], in [7] and in experiment [8]. In addition, the molecule was called inactive in experiment [9], in experiment [10], in experiment [12], in experiment [13] and in [14].

As for `Cc1ccccc1N=O`, the Potency entry in experiment [1], in [6], in experiment [11], in experiment [17] and in experiment [15] was “inactive” each time. Further, the call in experiment [2], in experiment [3], in experiment [4], in experiment [5], in [7] and in [8] was inactive. Moreover, the outcome in experiment [9], in experiment [10], in [12] and in [13] was inactive.

In the case of `Nc1ccc([N+](=O)[O-])c(N)c1`, the Potency result in experiment [1], in [6], in experiment [11] and in [17] was “inactive” in each case. The call in experiment [2], in experiment [3], in experiment [4], in [5], in experiment [7] and in [8] was inactive. The call in experiment [9], in [10], in experiment [12], in [13] and in experiment [14] was inactive.

Turning to `CC(=O)c1ccc2c(c1)Cc1ccccc1-2`, the Potency result in [1], in experiment [6], in experiment [11] and in experiment [15] was “inactive” in each case. Besides, the molecule was called inactive in experiment [2], in [3], in experiment [4], in [5], in [7] and in experiment [8]. Also, the outcome in [9], in experiment [10], in experiment [12], in experiment [13] and in experiment [14] was inactive.

Consider `CC1(CO)CN(c2ccccc2)NC1=O` (stereo unspecified), for which the molecule was called inactive in experiment [3], in experiment [4], in [5], in experiment [7], in [8] and in experiment [9]. Also, the outcome in [10], in experiment [12] and in experiment [13] was inactive. The Potency entry in experiment [6], in experiment [11] and in experiment [17] was “inactive” each time.

For the molecule `c1ccc2c(c1)ccc1c3ccccc3ccc21`, the Potency result in [1], in [6] and in [11] was “inactive” in each case. Further, the outcome in experiment [3], in experiment [4], in [5], in experiment [7], in experiment [8] and in [9] was inactive. Moreover, the result in experiment [10], in experiment [12], in experiment [13] and in experiment [14] was inactive. Also, the Potency in experiment [17] was 3.94 µM (active).

`O=C(CCNNC(=O)c1ccncc1)NCc1ccccc1`: the Potency entry in experiment [1], in experiment [6], in [11] and in experiment [15] was “inactive” throughout. Moreover, the molecule was called inactive in experiment [2], in experiment [3], in experiment [4], in experiment [5], in experiment [7] and in experiment [8]. In addition, the outcome in experiment [9], in [10], in [12], in [13] and in [16] was inactive.
